Reference: PubChem BioAssay (NCI)
This is part of a sample that, as a whole, favours compounds with a hit. Of some 83,000 tested, about 20% had one in any assay.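 Percent growth is the endpoint: 0 to 100 indicates growth inhibition (40 means 60% inhibition), 0 means no net growth, and negative values indicate cell death.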 Activity calls are given as the source filed them. The calls were made as follows: active = growth percent below 10; inactive = the rest.

Columns and labels:
Experiment in all cases: NCI-60 one-dose screen, 48 h (100 = growth as untreated, 0 = no growth, -100 = all killed)
Conditions in all cases: 10 µM unless noted
NCI-H23 lung = test system: NCI-H23 lung
NCI-H322M lung = test system: NCI-H322M lung
HOP-62 NSCLC = test system: HOP-62 NSCLC
NCI-H460 lung = test system: NCI-H460 lung
HOP-92 NSCLC = test system: HOP-92 NSCLC
NCI-H522 lung = test system: NCI-H522 lung
A549/ATCC NSCLC = test system: A549/ATCC NSCLC
786-0 renal = test system: 786-0 renal
COLO 205 colon = test system: COLO 205 colon
DU-145 prostate = test system: DU-145 prostate
K-562 leukemia = test system: K-562 leukemia
MALME-3M melanoma = test system: MALME-3M melanoma
MDA-MB-231 breast = test system: MDA-MB-231 breast
RXF 393 renal = test system: RXF 393 renal
SF-268 CNS = test system: SF-268 CNS
SF-295 CNS = test system: SF-295 CNS
SF-539 CNS = test system: SF-539 CNS
UACC-257 melanoma = test system: UACC-257 melanoma
M14 melanoma = test system: M14 melanoma
HCT-15 colon = test system: HCT-15 colon

Measured: growth

Cc1cc(Br)c(N)c(Br)c1
inactive: NCI-H23 lung 97% | NCI-H322M lung 105% | HOP-62 NSCLC 87.9% | NCI-H460 lung 104% | HOP-92 NSCLC 106% | NCI-H522 lung 86.3% | A549/ATCC NSCLC 73.3% | 786-0 renal 93.3% | COLO 205 colon 106% | DU-145 prostate 108% | K-562 leukemia 90% | MALME-3M melanoma 104% | MDA-MB-231 breast 103% | RXF 393 renal 106% | SF-268 CNS 106% | SF-295 CNS 95.9% | SF-539 CNS 95.5% | UACC-257 melanoma 77.5% | M14 melanoma 89.3% | HCT-15 colon 96.1%

O=C(Nc1ccc(I)cc1F)c1cc(Cl)ccc1O
active: NCI-H23 lung 1.96% | NCI-H322M lung 8.59% | HOP-62 NSCLC 2.14% | NCI-H460 lung 4% | HOP-92 NSCLC -15.8% | NCI-H522 lung -17.1% | A549/ATCC NSCLC 7% | 786-0 renal -7.97% | K-562 leukemia 8.14% | MALME-3M melanoma -28.9% | MDA-MB-231 breast -17.6% | RXF 393 renal 1.47% | SF-268 CNS 5.87% | SF-295 CNS -62.8% | SF-539 CNS 2.65% | UACC-257 melanoma -18.1% | M14 melanoma -22% | HCT-15 colon 2.58%
inactive: COLO 205 colon 42.8% | DU-145 prostate 13.8%

O=C(Nc1ccc(F)cc1F)c1cc(Br)ccc1O
active: NCI-H23 lung -12.6% | NCI-H322M lung 0.898% | HOP-62 NSCLC -8.56% | NCI-H460 lung 4.52% | HOP-92 NSCLC -25.6% | NCI-H522 lung -12.2% | A549/ATCC NSCLC 5.78% | 786-0 renal 3.19% | COLO 205 colon 7.66% | K-562 leukemia 4.71% | MALME-3M melanoma -30.1% | MDA-MB-231 breast -29.9% | RXF 393 renal -5.34% | SF-268 CNS 7.16% | SF-295 CNS -24.5% | SF-539 CNS 4.41% | UACC-257 melanoma -15% | M14 melanoma 7.28% | HCT-15 colon 9.98%
inactive: DU-145 prostate 13.2%

COc1ccc(CCN2C(=O)/C(=C/c3ccc(C4Oc5ccccc5C5CC(c6cccc(OC)c6)=NN54)cc3)SC2=S)cc1 (stereo not given)
inactive: NCI-H23 lung 99.8% | NCI-H322M lung 103% | HOP-62 NSCLC 100% | NCI-H460 lung 101% | HOP-92 NSCLC 96.2% | NCI-H522 lung 90.3% | A549/ATCC NSCLC 103% | 786-0 renal 105% | COLO 205 colon 107% | DU-145 prostate 101% | K-562 leukemia 105% | MALME-3M melanoma 97.8% | MDA-MB-231 breast 101% | RXF 393 renal 107% | SF-268 CNS 94.4% | SF-295 CNS 97.7% | SF-539 CNS 95.4% | UACC-257 melanoma 101% | M14 melanoma 97.1% | HCT-15 colon 102%

CC(C)Cn1c2c(c(=S)[nH]c1=O)CCC2
inactive: NCI-H23 lung 104% | NCI-H322M lung 103% | HOP-62 NSCLC 102% | NCI-H460 lung 105% | HOP-92 NSCLC 113% | NCI-H522 lung 96.1% | A549/ATCC NSCLC 103% | 786-0 renal 104% | COLO 205 colon 117% | DU-145 prostate 111% | K-562 leukemia 103% | MALME-3M melanoma 103% | MDA-MB-231 breast 101% | RXF 393 renal 109% | SF-268 CNS 98.6% | SF-295 CNS 107% | SF-539 CNS 97.4% | UACC-257 melanoma 109% | M14 melanoma 105% | HCT-15 colon 105%

O=c1oc2ccc(F)cc2c(=O)n1-c1ccc(Br)cc1F
inactive: COLO 205 colon 27.7% | DU-145 prostate 14.5% | SF-268 CNS 11.2%
active: NCI-H23 lung 1.49% | NCI-H322M lung 6.65% | HOP-62 NSCLC -0.164% | NCI-H460 lung 4.13% | HOP-92 NSCLC -15.2% | NCI-H522 lung -17.9% | A549/ATCC NSCLC 4.2% | 786-0 renal 2.85% | K-562 leukemia 6.75% | MALME-3M melanoma -23% | MDA-MB-231 breast -22% | RXF 393 renal -0.594% | SF-295 CNS -50.6% | SF-539 CNS 2.6% | UACC-257 melanoma -17.4% | M14 melanoma -2.25% | HCT-15 colon 2.89%

CC1=NCC2NC(=O)NC(C)=C12 (stereo not given)
inactive: NCI-H23 lung 103% | NCI-H322M lung 94.7% | HOP-62 NSCLC 97.9% | NCI-H460 lung 101% | HOP-92 NSCLC 87.7% | NCI-H522 lung 96.5% | A549/ATCC NSCLC 105% | 786-0 renal 96.9% | COLO 205 colon 108% | DU-145 prostate 104% | K-562 leukemia 110% | MALME-3M melanoma 96% | MDA-MB-231 breast 95% | RXF 393 renal 101% | SF-268 CNS 96.1% | SF-295 CNS 103% | SF-539 CNS 95.8% | UACC-257 melanoma 105% | M14 melanoma 98.5% | HCT-15 colon 103%

O=c1oc2ccc(Br)cc2c(=O)n1-c1ccc(F)cc1F
inactive: COLO 205 colon 85.5% | DU-145 prostate 18% | MDA-MB-231 breast 14.1% | SF-268 CNS 12.7% | SF-539 CNS 10.7% | M14 melanoma 12% | HCT-15 colon 13.6%
active: NCI-H23 lung 4.93% | NCI-H322M lung 7.55% | HOP-62 NSCLC 6.8% | NCI-H460 lung 5.91% | HOP-92 NSCLC -24.4% | NCI-H522 lung -6.16% | A549/ATCC NSCLC 6.77% | 786-0 renal 4.39% | K-562 leukemia 9.74% | MALME-3M melanoma -22.5% | RXF 393 renal 3.17% | SF-295 CNS -11.1% | UACC-257 melanoma -8.2%

CCCc1c(C)c2sc(=O)[nH]c2[nH]c1=O
inactive: NCI-H23 lung 104% | NCI-H322M lung 111% | HOP-62 NSCLC 107% | NCI-H460 lung 107% | HOP-92 NSCLC 104% | NCI-H522 lung 96% | A549/ATCC NSCLC 103% | 786-0 renal 109% | COLO 205 colon 113% | DU-145 prostate 114% | K-562 leukemia 107% | MALME-3M melanoma 108% | MDA-MB-231 breast 105% | RXF 393 renal 107% | SF-268 CNS 99.6% | SF-295 CNS 108% | SF-539 CNS 96.7% | UACC-257 melanoma 103% | M14 melanoma 108% | HCT-15 colon 103%

NC(CCl)=NCCC[C@H](N)C(=O)O
inactive: NCI-H23 lung 98.3% | NCI-H322M lung 99.5% | HOP-62 NSCLC 126% | NCI-H460 lung 101% | HOP-92 NSCLC 98.3% | NCI-H522 lung 95.4% | A549/ATCC NSCLC 97.8% | 786-0 renal 106% | COLO 205 colon 104% | DU-145 prostate 111% | K-562 leukemia 111% | MALME-3M melanoma 146% | MDA-MB-231 breast 95.8% | RXF 393 renal 100% | SF-268 CNS 108% | SF-295 CNS 81.1% | SF-539 CNS 103% | UACC-257 melanoma 87.6% | M14 melanoma 88.9% | HCT-15 colon 93.7%

Nc1cccc(Nc2cc(S(=O)(=O)O)c(N)c3c2C(=O)c2ccccc2C3=O)c1
inactive: NCI-H23 lung 109% | NCI-H322M lung 124% | HOP-62 NSCLC 114% | NCI-H460 lung 108% | HOP-92 NSCLC 132% | NCI-H522 lung 82.5% | A549/ATCC NSCLC 102% | 786-0 renal 111% | COLO 205 colon 110% | DU-145 prostate 119% | K-562 leukemia 101% | MALME-3M melanoma 105% | MDA-MB-231 breast 107% | RXF 393 renal 119% | SF-268 CNS 101% | SF-295 CNS 118% | SF-539 CNS 101% | UACC-257 melanoma 97% | M14 melanoma 103% | HCT-15 colon 96.7%

COc1ccc(C2=Nn3c(NN)nnc3SC2)cc1
inactive: NCI-H23 lung 95.9% | NCI-H322M lung 95.2% | HOP-62 NSCLC 104% | NCI-H460 lung 112% | HOP-92 NSCLC 105% | NCI-H522 lung 75.5% | A549/ATCC NSCLC 87.2% | 786-0 renal 104% | COLO 205 colon 108% | DU-145 prostate 103% | K-562 leukemia 83.3% | MALME-3M melanoma 109% | MDA-MB-231 breast 103% | RXF 393 renal 95.8% | SF-268 CNS 100% | SF-295 CNS 106% | SF-539 CNS 95.6% | UACC-257 melanoma 84.3% | M14 melanoma 113% | HCT-15 colon 114%

COc1ccc(-c2nc(N3CCN(C(=O)C4CCCCC4)CC3)c3c4c(sc3n2)CCCC4)cc1
active: HOP-62 NSCLC -84.5% | NCI-H460 lung -32.8% | NCI-H522 lung -23.9% | A549/ATCC NSCLC -36.3% | 786-0 renal -78.4% | COLO 205 colon -38.5% | DU-145 prostate -21.9% | K-562 leukemia 0.112% | MALME-3M melanoma -56.2% | RXF 393 renal -59.3% | SF-295 CNS -82% | SF-539 CNS -1.73%
inactive: NCI-H23 lung 44% | NCI-H322M lung 43.1% | HOP-92 NSCLC 44.8% | MDA-MB-231 breast 36.9% | SF-268 CNS 20.3% | UACC-257 melanoma 63.5% | M14 melanoma 29.9% | HCT-15 colon 49.2%

CC[C@@H](C)[C@H](NC(=O)Cn1cc(CNC(=O)[C@@H](NC(=O)OCc2ccccc2)C(C)C)nn1)C(=O)O
inactive: NCI-H23 lung 101% | NCI-H322M lung 108% | HOP-62 NSCLC 114% | NCI-H460 lung 110% | HOP-92 NSCLC 102% | NCI-H522 lung 101% | A549/ATCC NSCLC 101% | 786-0 renal 106% | COLO 205 colon 124% | DU-145 prostate 114% | K-562 leukemia 104% | MALME-3M melanoma 105% | MDA-MB-231 breast 99.4% | RXF 393 renal 104% | SF-268 CNS 114% | SF-295 CNS 94.1% | SF-539 CNS 105% | UACC-257 melanoma 101% | M14 melanoma 107% | HCT-15 colon 111%

CC1=C(C(=O)OCC2CCN(C(=O)OC(C)(C)C)CC2)[C@H](c2cccc(Br)c2)C2=C(CC(C)(C)CC2=O)N1
active: NCI-H460 lung 8.59%
inactive: NCI-H23 lung 48.4% | NCI-H322M lung 57.2% | HOP-62 NSCLC 55.7% | HOP-92 NSCLC 61.7% | NCI-H522 lung 19.8% | A549/ATCC NSCLC 17.3% | 786-0 renal 44.1% | COLO 205 colon 27.4% | DU-145 prostate 38.3% | K-562 leukemia 15.8% | MALME-3M melanoma 26.1% | MDA-MB-231 breast 46% | RXF 393 renal 66.3% | SF-268 CNS 33.1% | SF-295 CNS 39.9% | SF-539 CNS 41.2% | UACC-257 melanoma 29.1% | M14 melanoma 29.8% | HCT-15 colon 21%
